# Compound activity from PubChem BioAssay.
# HPGD inh – inhibitors of human 15-hydroxyprostaglandin dehydrogenase (HPGD); actives 4.3% (n = 150,000); purified HPGD, NADH fluorescence kinetic, PGE2 substrate; P15428; Potency, µM, for inactives: top-dose activity change, negative = inhibition, actives largely listed as inhibitors; further: potency means the concentration at half of the fitted maximal effect
# Target sequence (P15428 whole entry, looked up): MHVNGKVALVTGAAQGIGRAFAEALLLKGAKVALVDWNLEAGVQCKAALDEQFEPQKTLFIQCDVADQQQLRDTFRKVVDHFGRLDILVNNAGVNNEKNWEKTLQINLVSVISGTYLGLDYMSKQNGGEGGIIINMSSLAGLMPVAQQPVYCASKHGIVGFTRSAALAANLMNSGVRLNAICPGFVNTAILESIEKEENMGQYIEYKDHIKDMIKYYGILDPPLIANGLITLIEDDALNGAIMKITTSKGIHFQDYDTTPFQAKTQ
#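 NADH formation kinetics: reaction with 30 uM PGE2 and 1 mM NAD+ (final), 20 nM enzyme, Tris-HCl pH 8 with Tween 20, after 15 min compound preincubation at room temperature. Fluorescence change, last versus first of five reads.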
# PNC inhibitor – blocks assembly of the perinucleolar compartment; PC3M PTB-GFP, PNC prevalence imaging, 16 h; active compounds read low; activity change (PNC), negative = inhibition, % at 10 µM; actives 3.1% (n = 140,000); AID 2417;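 active means readout at or below -70, meaning at least 70% loss of cells showing the perinucleolar compartment, a nuclear body marking cancer cells; inconclusive means readout between -30 and a set limit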;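 further: plate controls were DMSO wells for no effect and camptothecin positive control wells for full effect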
#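 PC3M cells stably expressing PTB-GFP, 750–1000 cells/well, treated 16 h at 37 °C with compound (23 nl of library stock), in duplicate. After paraformaldehyde fixation and Hoechst stain, imaged at 20x; PNC prevalence scored by image analysis.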
# ALDH1A1 block – inhibitors of human aldehyde dehydrogenase 1A1 | P00352 | Purified ALDH1A1, NADH fluorescence, propionaldehyde substrate | Potency, µM (doses to about 75.3 µM), without a hit: at the highest dose activity, negative = inhibition, most hits filed as inhibitors | actives 7.3% (n = 220,000) | AID 1030;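 further: potency means the concentration at half of the fitted maximal effect; plate controls were no enzyme wells and a reference inhibitor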
# * = called active by the depositor; ? = inconclusive; . = no result given; [ ] = remark or other dose. This is a sample that favours compounds with a hit; in the whole collection about 11% have one here. Unless noted, the call rests on the fitted dose curve; in most records, active means well fitted inhibition curve with a large enough effect (not every such curve was filed as active); inconclusive means small, poorly fitted or top-dose-only effect, or another doubt; inactive means no such curve, though single readings can be large or run the other way. Unless noted, on the % scale 0 is the no-effect control and ±100 the full control effect.
SMILES,HPGD inh,PNC inhibitor,ALDH1A1 block
COCCOC(=O)c1[nH]c2c(c1C)C(=O)CC(c1ccc(N(C)C)cc1)C2 (stereo unspecified),-6%,?,14µM*
CC(C)(CNC(=O)c1sc2cc(F)ccc2c1Cl)N1CCOCC1,-19%,-92*,-8%
CCCCC(C=O)CC (stereo unspecified),-9%,.,-8%
FC(F)(F)c1cnc(NNC(=S)Nc2ccccc2Cl)c(Cl)c1,.,1,1.5µM*
COc1ccc2c(c1)NC1(O)c3ccccc3C(=O)C21O (stereo unspecified),-3%,19,4%
O=C(Cn1nnc(-c2ccccc2)n1)N1CCN(c2ccc(F)cc2)CC1,.,.,-1%
CC(=O)Nc1ccc(/C=C(\C#N)C(=O)NCc2ccccc2)cc1,?,49,-9%
Cc1ccc(NC(=O)Cn2cccc2)c(C)c1,2.2µM*,28,-1%
C=Cc1ccccc1C=C,-3%,.,1%
O=C(COc1ccc(Cl)cc1)NCc1nnc2c3ccccc3c(-c3ccccc3)nn12,-18%,-108*,?
COc1ccc(/C=N\NC(=O)COc2ccccc2)c(C(=O)O)c1OC,-18%,?,6%
Cc1nc(CN2CCCCC2)c(O)c(=O)[nH]1,-5%,.,7%[13.5 µM]
CC(=O)N1N=C(c2cccs2)CC1c1ccc(C)o1 (stereo unspecified),.,.,4%
O=C(CN1C(=O)NC2(CCCC2)C1=O)N1CCN(C(=O)c2ccco2)CC1,-13%,3,-8%
COCCNc1nc(-c2cc(C)n(CCc3ccc(OC)cc3)c2C)cs1,.,.,10µM*
COC(=O)c1c(NC(=O)C2COc3ccccc3O2)sc2c1CCN(C(C)=O)C2 (stereo unspecified),?,?,32µM*
Cc1cccc(NC(=O)CCNC(=O)c2ccco2)c1,-12%,-26,11%
COc1cc(CC(=O)Nc2ccccc2N2CCCCC2)cc(OC)c1OC,.,.,-3%
COc1ccc(/C(N)=N/OC(=O)Cc2ccc(OC)c(OC)c2)cc1,.,-15,7.9µM*
FC(F)(F)c1ccccc1-c1nc(NCCN2CCOCC2)c2ccccc2n1,.,.,14%
COC(=O)c1sc(SC)c(-c2ccon2)c1C,.,.,0%
COc1ccccc1/C=C/C=N/N1CCN(Cc2ccccc2)CC1,-12%,-5,?
CC(C)(C)C(=O)NC(c1ccc(Cl)cc1)[C@]1(C)C[C@H]1C1CCCCC1 (stereo partly specified),-15%,.,?
CCC(=O)N1CCc2cc(Br)cc(S(=O)(=O)NCc3ccco3)c21,-10%,?,?
Cc1ccccc1-n1c(C)nnc1SCC(=O)NCC1CCCO1 (stereo unspecified),-2%,-14,3%
SMILES,HPGD inh,PNC inhibitor,ALDH1A1 block
CCn1c(-c2ccccc2O)n[nH]c1=S,-21%,-115*,?
Cc1cc(C(=O)COC(=O)Cc2n[nH]c(=O)c3ccccc23)c(C)n1-c1ccc2c(c1)OCCO2,-25%,10,?
CCn1c(C)c(C(C)=O)cc(C#N)c1=O,.,.,-1%
COc1ccc(N(CCCN2C(=O)c3cccc4cccc(c34)C2=O)C(=O)c2cccc(OC)c2)cc1,-11%,?,8.9µM*
CCO[C@H]1O[C@@H]([C@H](COCc2ccccc2)OCc2ccccc2)[C@@H](OCc2ccccc2)[C@H]1O,0%,.,-4%[20.9 µM]
O=C(NCc1ccccn1)C1CCN(S(=O)(=O)c2cccs2)CC1,.,-16,-3%
Cc1ccc(NC(=O)CSCC(N)=O)cc1C,-1%,28,4%
COc1cc(/C=C/c2nnc3c4ccccc4ncn23)cc(OC)c1OC,.,48,-1%
O=c1c2ccccc2cnn1Cc1n[nH]c(=S)n1-c1ccccc1,-12%,-20,0%
O=c1c(/C=N/O)coc2ccc3ccccc3c12,-28%,?,11µM*
Cc1ccc(C(=O)N2c3ccccc3N(Cc3ccccc3)C(=O)C2(C)C)cc1,-12%,-4,2%
Cc1nn(S(=O)(=O)c2ccc(Cl)cc2)c(C)c1Sc1ccc([N+](=O)[O-])cc1,-17%,-15,?
O=[N+]([O-])c1cc(S(=O)(=O)Nc2ccccc2)ccc1N1CCN(c2ccc(O)cc2)CC1,-20%,37,32µM*
Cc1cc(C)c(C#N)c(Sc2ccccc2N)n1,.,.,25µM*
Cc1[nH]nc2c1C(c1cc(Br)cs1)C(C#N)=C(N)O2 (stereo unspecified),-25%,33,-14%
CSc1cc2c(cc1C(F)(F)F)N(C(=O)Nc1cccnc1)CC2,-4%,.,0%
COc1ccc([N+](=O)[O-])cc1/C=N/NC(=O)CNC(=O)c1cccc(F)c1,25µM*,?,?
O=C(NCCC1=CCCCC1)C1CCN(C(=O)c2ccc(Br)cc2)CC1,.,20,?
O=C(/C=C\c1ccccc1)c1ccccc1O,.,.,1%[13.5 µM]
Cc1nc(NCC2CCCO2)c2nnn(Cc3ccccc3)c2n1 (stereo unspecified),-27%,15,22µM*
CCOC(=O)c1cc(C(=O)c2cc(Br)ccc2O)coc1=N,.,.,5%
O=S(=O)(c1ccccc1)c1nc(NCc2cccnc2)sc1Cl,.,.,-5%
CN(c1ccccc1C(=O)Nc1ccc2c(c1)OCCO2)S(C)(=O)=O,-10%,289,3%
COc1ccc(-c2csc(N3CCN(C(=O)c4ccco4)CC3)n2)cc1,-16%,-28,28µM*
NC(=O)CC[C@H](NC(=O)OCc1ccccc1)C(=O)OCc1ccc(Cl)cc1,-13%,-93*,6%
SMILES,HPGD inh,PNC inhibitor,ALDH1A1 block
COc1cc(SC)ccc1C(=O)OC(C)C(=O)NC1CCCC1 (stereo unspecified),.,.,-10%
CCOC(=O)c1c(NC(=O)CSc2nnc(-c3ccccc3C)n2C)sc(C(C)=O)c1C,?,13,25µM*
COc1ccc(Cn2nnnc2C(c2cc3cccc(C)c3[nH]c2=O)N2CCOCC2)cc1 (stereo unspecified),-21%,-28,?
Cc1cc2ccccc2n1CCNC(=O)c1ccc(Br)o1,.,.,5.6µM*
COc1ccc(CN(C)c2ncnc(N)n2)cc1,-5%,2,18%
COc1cccc(N2C(=O)C3CCCN3C2c2ccc(Cl)cc2)c1 (stereo unspecified),-8%,?,6%
O=c1c2ccccc2n2c(-c3ccc(F)cc3)nnc2n1Cc1ccccc1,-9%,-102*,?
COc1ccc(C2/C=C\CN(C(=O)OCC3c4ccccc4-c4ccccc43)CC(=O)N2Cc2cccc(F)c2)cc1 (stereo unspecified),-9%,.,-6%[50.4 µM]
C=CCn1c(SCC(=O)c2cccs2)nc2sc(C)c(C)c2c1=O,-18%,?,8%
COc1ccc(C(=O)/C=C/c2ccc(OC)c(O)c2)c(F)c1,32µM*,-25,4%
COc1ccc2c(c1)O[C@@H](c1cccc(C(F)(F)F)c1)[C@H](OC(=O)NCCc1ccc(OC)c(OC)c1)C2=O,-11%,?,3%
